From PubChem BioAssay AID1159580 (chemical genetic matrix, 2015)
Values joined by “and” are separate entries in the source; they are usually repeats but may differ in a detail not shown here. Equal values may be shown once. Hit rate of the full screen: of about 5,500 compounds, about 2,000 (36%) were called active. Inconclusive results (about 18%) are left out. Cut-off read from the data, not from the text of the source: active = normalized growth mostly below about 0.91 (no sharp cut-off); inconclusive = no clear call, values can overlap the other calls; inactive = mostly above about 0.92. Some of the results follow.

Experiment: chemical genetic growth profiling, strain panel (AID 1159580);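 note: tested at 20 µM; growth read once vehicle control cultures reached saturation at 30 °C; 1 = growth at the plate median or of vehicle wells; lower values mean less growth of the strain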
Settings: S. cerevisiae deletion strains, growth OD

Measured: normalized growth

CC(C)[C@@H]1CC[C@@H](C)C[C@H]1OC(=O)c1ccccc1
inactive: locus YAL013W, strain DEP1, stronger effect = lower value 1.01 | locus YAL021C, strain ccr4, stronger effect = lower value 1.01 | locus YAL026C, strain drs2, stronger effect = lower value 1.01 | locus YAL030W, strain snc1, stronger effect = lower value 1.01 | locus YBL061C, strain skt5, stronger effect = lower value 1.01 | locus YBR009C, strain hhf1, stronger effect = lower value 0.999 | locus YBR021W, strain FUR4, stronger effect = lower value 0.997 | locus YBR023C, strain chs3, stronger effect = lower value 1.01 | locus YBR171W, strain sec66, stronger effect = lower value 1 | locus YBR229C, strain ROT2, stronger effect = lower value 1.01 | locus YBR231C, strain swc5, stronger effect = lower value 1.02 | locus YBR279W, strain paf1, stronger effect = lower value 1.01 | locus YCL011C, strain gbp2, stronger effect = lower value 1 | locus YCL016C, strain dcc1, stronger effect = lower value 1.01 | locus YCL029C, strain bik1, stronger effect = lower value 0.99 | locus YCL061C, strain MRC1, stronger effect = lower value 1 | locus YCL069W, strain vba3, stronger effect = lower value 1 | locus YCR088W, strain abp1, stronger effect = lower value 1 | locus YDL005C, strain med2, stronger effect = lower value 0.991 | locus YDL035C, strain GPR1, stronger effect = lower value 0.988 | locus YDL040C, strain nat1, stronger effect = lower value 0.993 | locus YDL074C, strain BRE1, stronger effect = lower value 0.995 | locus YDL101C, strain DUN1, stronger effect = lower value 0.999 | locus YDL134C, strain PPH21, stronger effect = lower value 0.962 | locus YDL185W, strain tfp1, stronger effect = lower value 0.997 | locus YDL192W, strain arf1, stronger effect = lower value 0.929 | locus YDR001C, strain nth1, stronger effect = lower value 0.994 | locus YDR069C, strain doa4, stronger effect = lower value 0.999 | locus YDR101C, strain arx1, stronger effect = lower value 0.978 | locus YDR137W, strain rgp1, stronger effect = lower value 0.942 | locus YDR150W, strain NUM1, stronger effect = lower value 1.04 | locus YDR159W, strain sac3, stronger effect = lower value 1.02 | locus YDR162C, strain NBP2, stronger effect = lower value 0.91 | locus YDR195W, strain ref2 0.975 | locus YDR297W, strain sur2, stronger effect = lower value 1.01 | locus YDR318W, strain mcm21, stronger effect = lower value 0.992 | locus YDR334W, strain swr1, stronger effect = lower value 1 | locus YDR335W, strain msn5, stronger effect = lower value 1.01 | locus YDR388W, stronger effect = lower value 0.999 | locus YDR392W, strain spt3, stronger effect = lower value 0.997 | locus YDR502C, strain sam2, stronger effect = lower value 0.995 | locus YEL003W, strain gim4, stronger effect = lower value 1.02 | locus YEL037C, strain rad23, stronger effect = lower value 1.01 | locus YEL061C, strain CIN8 (second series), stronger effect = lower value 1.01 | locus YEL061C, strain CIN8, stronger effect = lower value 1.03 | locus YER015W, strain faa2, stronger effect = lower value 1.01 | locus YER016W, strain bim1, stronger effect = lower value 0.999 | locus YER110C, stronger effect = lower value 1 | locus YER111C, strain swi4, stronger effect = lower value 1.01 | locus YER155C, strain BEM2 (second series), stronger effect = lower value 1.02 | locus YER155C, strain BEM2, stronger effect = lower value 1.01 | locus YER167W, strain BCK2, stronger effect = lower value 1.01 | locus YFR010W, strain ubp6, stronger effect = lower value 1.01 | locus YGL078C, strain dbp3, stronger effect = lower value 0.971 | locus YGL086W, strain mad1, stronger effect = lower value 0.999 | locus YGL167C, strain pmr1, stronger effect = lower value 1 | locus YGL173C, strain kem1, stronger effect = lower value 1.02 | locus YGL227W, strain vid30, stronger effect = lower value 1 | locus YGL240W, strain doc1, stronger effect = lower value 1.03 | locus YGL248W, strain PDE1, stronger effect = lower value 0.94 | locus YGL253W, strain hxk2, stronger effect = lower value 1.01 | locus YGR135W, strain pre9, stronger effect = lower value 0.974 | locus YGR252W, strain gcn5, stronger effect = lower value 0.959 | locus YHR013C, strain ard1, stronger effect = lower value 1.06 | locus YHR027C, strain rpn1, stronger effect = lower value 1 | locus YHR030C, strain SLT2, stronger effect = lower value 1.02 and 1.01 | locus YHR079C, strain IRE1 (second series), stronger effect = lower value 0.997 | locus YHR079C, strain IRE1, stronger effect = lower value 1.01 | locus YHR094C, strain hxt1, stronger effect = lower value 1 | locus YHR129C, strain ARP1, stronger effect = lower value 1.01 | locus YHR142W, strain chs7, stronger effect = lower value 0.976 | locus YHR200W, strain rpn10, stronger effect = lower value 1.02 | locus YIL066C, strain RNR3, stronger effect = lower value 1.01 | locus YIL073C, strain SPO22, stronger effect = lower value 0.881 | locus YIL125W, strain kgd1, stronger effect = lower value 0.99 | locus YIR030C, strain dcg1, stronger effect = lower value 0.996 | locus YJL092W, strain hpr5, stronger effect = lower value 1 | locus YJL095W, strain BCK1 (second series), stronger effect = lower value 1.01 | locus YJL095W, strain BCK1, stronger effect = lower value 0.992 and 1.02 | locus YJL115W, strain asf1, stronger effect = lower value 1 | locus YJL129C, strain trk1, stronger effect = lower value 0.994 | locus YJL134W, strain LCB3, stronger effect = lower value 1.02 | locus YJL154C, strain vps35, stronger effect = lower value 0.993 | locus YJL164C, strain tpk1, stronger effect = lower value 0.997 | locus YJL166W, strain qcr8, stronger effect = lower value 0.984 | locus YJL168C, strain set2, stronger effect = lower value 0.986 | locus YJL187C, strain SWE1 (second series), stronger effect = lower value 1 | locus YJL187C, strain SWE1, stronger effect = lower value 1.01 | locus YJR043C, strain POL32, stronger effect = lower value 1.03 | locus YJR066W, strain TOR1, stronger effect = lower value 0.951 | locus YKL009W, strain mrt4, stronger effect = lower value 0.985 | locus YKL068W, stronger effect = lower value 1.01 | locus YKL085W, strain MDH1 (second series), stronger effect = lower value 1.01 | locus YKL085W, strain MDH1, stronger effect = lower value 1.01 | locus YKL160W, strain elf1, stronger effect = lower value 0.998 | locus YKR001C, strain vps1, stronger effect = lower value 0.91 | locus YKR026C, strain gcn3, stronger effect = lower value 0.977 | locus YKR091W, strain srl3, stronger effect = lower value 0.995 | locus YLL001W, strain dnm1, stronger effect = lower value 0.993 | locus YLL026W, stronger effect = lower value 1 | locus YLL041C, strain sdh2, stronger effect = lower value 0.996 | locus YLR027C, strain aat2, stronger effect = lower value 1 | locus YLR039C, strain RIC1, stronger effect = lower value 0.922 | locus YLR058C, strain SHM2, stronger effect = lower value 1.01 | locus YLR102C, strain apc9, stronger effect = lower value 1 | locus YLR113W, strain HOG1, stronger effect = lower value 1.02 | locus YLR221C, strain rsa3, stronger effect = lower value 0.997 | locus YLR258W, strain gsy2, stronger effect = lower value 1 | locus YLR262C, strain YPT6 (second series), stronger effect = lower value 0.973 | locus YLR262C, strain YPT6, stronger effect = lower value 0.981 | locus YLR268W, strain sec22, stronger effect = lower value 0.997 | locus YLR320W, strain mms22, stronger effect = lower value 1.01 | locus YLR330W, strain CHS5, stronger effect = lower value 1.02 | locus YLR342W, strain FKS1 (second series), stronger effect = lower value 1.06 | locus YLR342W, strain FKS1, stronger effect = lower value 1.01 | locus YLR357W, strain rsc2, stronger effect = lower value 1.01 | locus YLR370C, strain arc18, stronger effect = lower value 1.01 | locus YLR371W, strain rom2, stronger effect = lower value 1 | locus YLR384C, strain iki3, stronger effect = lower value 1.03 | locus YLR418C, strain cdc73, stronger effect = lower value 1 | locus YML016C, strain PPZ1, stronger effect = lower value 1.01 | locus YML032C, strain rad52, stronger effect = lower value 1.01 | locus YML120C, strain ndi1, stronger effect = lower value 1.02 | locus YML124C, strain tub3, stronger effect = lower value 0.999 | locus YMR058W, strain fet3, stronger effect = lower value 1.02 | locus YMR078C, strain ctf18, stronger effect = lower value 1 | locus YMR125W, strain sto1, stronger effect = lower value 0.992 | locus YMR129W, stronger effect = lower value 0.999 | locus YMR205C, strain PFK2, stronger effect = lower value 1.04 | locus YMR223W, strain ubp8, stronger effect = lower value 0.995 | locus YMR231W, strain pep5, stronger effect = lower value 1 | locus YMR307W, strain GAS1, stronger effect = lower value 0.948 | locus YNL067W, strain RPL9B, stronger effect = lower value 1 | locus YNL071W, strain lat1, stronger effect = lower value 1 | locus YNL153C, strain GIM3, stronger effect = lower value 1.02 | locus YNL183C, strain NPR1, stronger effect = lower value 0.946 | locus YNL209W, strain ssb2, stronger effect = lower value 1 | locus YNL233W, strain BNI4, stronger effect = lower value 1 | locus YNL248C, strain rpa49, stronger effect = lower value 0.986 | locus YNL250W, strain rad50, stronger effect = lower value 1.02 | locus YNL271C, strain bni1, stronger effect = lower value 0.993 | locus YNL298W, strain CLA4, stronger effect = lower value 0.992 | locus YNL307C, strain MCK1, stronger effect = lower value 1.01 | locus YNL322C, strain KRE1 (second series), stronger effect = lower value 1.01 | locus YNL322C, strain KRE1, stronger effect = lower value 1.01 | locus YNR049C, strain mso1, stronger effect = lower value 1 | locus YNR052C, strain pop2, stronger effect = lower value 0.989 | locus YOL012C, strain htz1 1.15 | locus YOL147C, strain pex11, stronger effect = lower value 1 | locus YOR001W, strain rrp6, stronger effect = lower value 0.999 | locus YOR061W, strain CKA2, stronger effect = lower value 1.01 | locus YOR069W, strain VPS5, stronger effect = lower value 1.01 | locus YOR070C, strain gyp1, stronger effect = lower value 1.01 | locus YOR080W, strain dia2, stronger effect = lower value 1.01 | locus YOR083W, strain WHI5, stronger effect = lower value 1 | locus YOR106W, strain vam3, stronger effect = lower value 0.949 | locus YOR136W, strain idh2, stronger effect = lower value 0.996 | locus YOR144C, strain elg1, stronger effect = lower value 1 | locus YOR184W, strain ser1, stronger effect = lower value 0.921 | locus YOR231W, strain MKK1, stronger effect = lower value 1.02 | locus YOR265W, strain rbl2, stronger effect = lower value 0.997 | locus YOR270C, strain vph1, stronger effect = lower value 1.01 | locus YOR290C, strain snf2, stronger effect = lower value 0.979 | locus YOR316C, strain cot1, stronger effect = lower value 1 | locus YPL051W, strain arl3, stronger effect = lower value 1 | locus YPL078C, strain atp4, stronger effect = lower value 0.999 | locus YPL106C, strain sse1, stronger effect = lower value 1.02 | locus YPL240C, strain hsp82, stronger effect = lower value 1 | locus YPL241C, strain CIN2, stronger effect = lower value 1.02 | locus YPL256C, strain CLN2, stronger effect = lower value 1.02 | locus YPR119W, strain clb2, stronger effect = lower value 0.993 | locus YPR141C, strain kar3, stronger effect = lower value 1.01 | locus YPR163C, strain tif3, stronger effect = lower value 1 | locus YPR167C, strain met16, stronger effect = lower value 0.993 | strain wtn01, stronger effect = lower value 1
